PubChem BioAssay AID1159580 (chemical genetic matrix, 2015)
Values joined by “and” are separate entries in the source; they are usually repeats but may differ in a detail not shown here. Identical values can stand only once. The campaign covered roughly 5,500 compounds. About 2,000 (36%) were called active. Roughly 18% stayed inconclusive and do not appear here. Cut-off read from the data, not from the text of the source: active = normalized growth mostly below about 0.91 (no sharp cut-off); inconclusive = no clear call, values can overlap the other calls; inactive = mostly above about 0.92. This is one part of the list. Where a structure was tested more than once in an assay, its records may differ in their call.

Assay: chemical genetic growth profiling, strain panel (AID 1159580);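 note: tested at 20 µM; growth read once vehicle control cultures reached saturation at 30 °C; 1 = growth at the plate median or of vehicle wells; lower values mean less growth of the strain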
Settings: S. cerevisiae deletion strains, growth OD

Measured: normalized growth

Clc1ccccc1C(c1ccccc1)(c1ccccc1)n1ccnc1
0.0559 (active) and 0.976 (inactive): locus YMR263W, strain SAP30, stronger effect = lower value
active: locus YAL013W, strain DEP1, stronger effect = lower value 0.0556 and 0.0854 | locus YAL021C, strain ccr4, stronger effect = lower value 0.0659 | locus YAL026C, strain drs2, stronger effect = lower value 0.0665 | locus YAL030W, strain snc1, stronger effect = lower value 0.0563 | locus YAL040C, strain CLN3, stronger effect = lower value 0.613 | locus YBL061C, strain skt5, stronger effect = lower value 0.0604 | locus YBR009C, strain hhf1, stronger effect = lower value 0.0704 | locus YBR021W, strain FUR4, stronger effect = lower value 0.0896 | locus YBR023C, strain chs3, stronger effect = lower value 0.0661 | locus YBR171W, strain sec66, stronger effect = lower value 0.0777 | locus YBR229C, strain ROT2, stronger effect = lower value 0.0472 | locus YBR231C, strain swc5, stronger effect = lower value 0.0624 | locus YBR279W, strain paf1, stronger effect = lower value 0.0598 | locus YCL011C, strain gbp2, stronger effect = lower value 0.0573 | locus YCL016C, strain dcc1, stronger effect = lower value 0.066 | locus YCL029C, strain bik1, stronger effect = lower value 0.0623 | locus YCL061C, strain MRC1, stronger effect = lower value 0.0642 | locus YCL069W, strain vba3, stronger effect = lower value 0.0627 | locus YCR088W, strain abp1, stronger effect = lower value 0.0657 | locus YDL005C, strain med2, stronger effect = lower value 0.0759 | locus YDL035C, strain GPR1, stronger effect = lower value 0.0497 | locus YDL040C, strain nat1, stronger effect = lower value 0.058 | locus YDL074C, strain BRE1, stronger effect = lower value 0.0785 | locus YDL101C, strain DUN1, stronger effect = lower value 0.0582 | locus YDL134C, strain PPH21, stronger effect = lower value 0.0506 | locus YDL185W, strain tfp1, stronger effect = lower value 0.0604 | locus YDL192W, strain arf1, stronger effect = lower value 0.0622 | locus YDR001C, strain nth1, stronger effect = lower value 0.0587 | locus YDR069C, strain doa4, stronger effect = lower value 0.0629 | locus YDR101C, strain arx1, stronger effect = lower value 0.0588 | locus YDR137W, strain rgp1, stronger effect = lower value 0.103 | locus YDR150W, strain NUM1, stronger effect = lower value 0.0555 | locus YDR159W, strain sac3, stronger effect = lower value 0.0888 | locus YDR162C, strain NBP2, stronger effect = lower value 0.0501 | locus YDR195W, strain ref2 0.125 | locus YDR297W, strain sur2, stronger effect = lower value 0.0578 | locus YDR318W, strain mcm21, stronger effect = lower value 0.0626 | locus YDR334W, strain swr1, stronger effect = lower value 0.0633 | locus YDR335W, strain msn5, stronger effect = lower value 0.0619 | locus YDR388W, stronger effect = lower value 0.0576 | locus YDR392W, strain spt3, stronger effect = lower value 0.0716 | locus YDR502C, strain sam2, stronger effect = lower value 0.0632 | locus YEL003W, strain gim4, stronger effect = lower value 0.0556 | locus YEL037C, strain rad23, stronger effect = lower value 0.0574 | locus YEL061C, strain CIN8 (second series), stronger effect = lower value 0.0638 | locus YEL061C, strain CIN8, stronger effect = lower value 0.0506 | locus YER002W, strain NOP16, stronger effect = lower value 0.0949 | locus YER015W, strain faa2, stronger effect = lower value 0.0658 | locus YER016W, strain bim1, stronger effect = lower value 0.0637 | locus YER110C, stronger effect = lower value 0.0769 | locus YER111C, strain swi4, stronger effect = lower value 0.0727 | locus YER155C, strain BEM2 (second series), stronger effect = lower value 0.0917 | locus YER155C, strain BEM2, stronger effect = lower value 0.0644 | locus YER167W, strain BCK2, stronger effect = lower value 0.0514 | locus YFR010W, strain ubp6, stronger effect = lower value 0.0718 | locus YGL078C, strain dbp3, stronger effect = lower value 0.0828 | locus YGL086W, strain mad1, stronger effect = lower value 0.0584 | locus YGL167C, strain pmr1, stronger effect = lower value 0.0741 | locus YGL173C, strain kem1, stronger effect = lower value 0.07 | locus YGL227W, strain vid30, stronger effect = lower value 0.0633 | locus YGL240W, strain doc1, stronger effect = lower value 0.0729 | locus YGL248W, strain PDE1, stronger effect = lower value 0.0484 | locus YGL253W, strain hxk2, stronger effect = lower value 0.0556 | locus YGR078C, strain PAC10, stronger effect = lower value 0.0496 | locus YGR135W, strain pre9, stronger effect = lower value 0.0631 | locus YGR252W, strain gcn5, stronger effect = lower value 0.165 | locus YHR013C, strain ard1, stronger effect = lower value 0.105 | locus YHR027C, strain rpn1, stronger effect = lower value 0.0633 | locus YHR030C, strain SLT2, stronger effect = lower value 0.0505 and 0.1 | locus YHR079C, strain IRE1 (second series), stronger effect = lower value 0.0577 | locus YHR079C, strain IRE1, stronger effect = lower value 0.135 | locus YHR094C, strain hxt1, stronger effect = lower value 0.059 | locus YHR129C, strain ARP1, stronger effect = lower value 0.0557 | locus YHR142W, strain chs7, stronger effect = lower value 0.0738 | locus YHR200W, strain rpn10, stronger effect = lower value 0.0614 | locus YIL066C, strain RNR3, stronger effect = lower value 0.0483 | locus YIL073C, strain SPO22, stronger effect = lower value 0.112 | locus YIL125W, strain kgd1, stronger effect = lower value 0.0895 | locus YIR030C, strain dcg1, stronger effect = lower value 0.0606 | locus YJL092W, strain hpr5, stronger effect = lower value 0.0611 | locus YJL095W, strain BCK1 (second series), stronger effect = lower value 0.059 | locus YJL095W, strain BCK1, stronger effect = lower value 0.0611 and 0.105 | locus YJL115W, strain asf1, stronger effect = lower value 0.0739 | locus YJL129C, strain trk1, stronger effect = lower value 0.0834 | locus YJL134W, strain LCB3, stronger effect = lower value 0.0474 | locus YJL154C, strain vps35, stronger effect = lower value 0.0614 | locus YJL164C, strain tpk1, stronger effect = lower value 0.0678 | locus YJL166W, strain qcr8, stronger effect = lower value 0.064 | locus YJL168C, strain set2, stronger effect = lower value 0.0596 | locus YJL187C, strain SWE1 (second series), stronger effect = lower value 0.0488 | locus YJR043C, strain POL32, stronger effect = lower value 0.0648 | locus YJR066W, strain TOR1, stronger effect = lower value 0.016 | locus YKL009W, strain mrt4, stronger effect = lower value 0.0996 | locus YKL068W, stronger effect = lower value 0.0901 | locus YKL085W, strain MDH1 (second series), stronger effect = lower value 0.0744 | locus YKL085W, strain MDH1, stronger effect = lower value 0.0744 | locus YKL160W, strain elf1, stronger effect = lower value 0.0633 | locus YKR001C, strain vps1, stronger effect = lower value 0.0631 | locus YKR026C, strain gcn3, stronger effect = lower value 0.0593 | locus YKR091W, strain srl3, stronger effect = lower value 0.0594 | locus YLL001W, strain dnm1, stronger effect = lower value 0.0628 | locus YLL026W, stronger effect = lower value 0.0716 | locus YLL041C, strain sdh2, stronger effect = lower value 0.0574 | locus YLR027C, strain aat2, stronger effect = lower value 0.0566 | locus YLR039C, strain RIC1, stronger effect = lower value 0.0954 | locus YLR058C, strain SHM2, stronger effect = lower value 0.048 | locus YLR102C, strain apc9, stronger effect = lower value 0.0623 | locus YLR113W, strain HOG1, stronger effect = lower value 0.156 | locus YLR221C, strain rsa3, stronger effect = lower value 0.0591 | locus YLR258W, strain gsy2, stronger effect = lower value 0.0599 | locus YLR262C, strain YPT6 (second series), stronger effect = lower value 0.0778 | locus YLR262C, strain YPT6, stronger effect = lower value 0.109 | locus YLR268W, strain sec22, stronger effect = lower value 0.0686 | locus YLR320W, strain mms22, stronger effect = lower value 0.0761 | locus YLR330W, strain CHS5, stronger effect = lower value 0.0528 | locus YLR342W, strain FKS1 (second series), stronger effect = lower value 0.0674 | locus YLR342W, strain FKS1, stronger effect = lower value 0.0672 | locus YLR357W, strain rsc2, stronger effect = lower value 0.126 | locus YLR370C, strain arc18, stronger effect = lower value 0.0649 | locus YLR371W, strain rom2, stronger effect = lower value 0.0633 | locus YLR384C, strain iki3, stronger effect = lower value 0.0655 | locus YLR418C, strain cdc73, stronger effect = lower value 0.0956 | locus YML016C, strain PPZ1, stronger effect = lower value 0.0479 | locus YML032C, strain rad52, stronger effect = lower value 0.0691 | locus YML120C, strain ndi1, stronger effect = lower value 0.058 | locus YML124C, strain tub3, stronger effect = lower value 0.0616 | locus YMR058W, strain fet3, stronger effect = lower value 0.0615 | locus YMR078C, strain ctf18, stronger effect = lower value 0.0734 | locus YMR125W, strain sto1, stronger effect = lower value 0.0678 | locus YMR129W, stronger effect = lower value 0.0585 | locus YMR205C, strain PFK2, stronger effect = lower value 0.0848 | locus YMR223W, strain ubp8, stronger effect = lower value 0.0652 | locus YMR231W, strain pep5, stronger effect = lower value 0.0713 | locus YMR307W, strain GAS1, stronger effect = lower value 0.125 | locus YNL067W, strain RPL9B, stronger effect = lower value 0.0471 | locus YNL071W, strain lat1, stronger effect = lower value 0.0635 | locus YNL153C, strain GIM3, stronger effect = lower value 0.695 | locus YNL175C, strain NOP13, stronger effect = lower value 0.0913 | locus YNL183C, strain NPR1, stronger effect = lower value -0.00509 | locus YNL197C, strain WHI3, stronger effect = lower value 0.0874 | locus YNL209W, strain ssb2, stronger effect = lower value 0.0647 | locus YNL224C, strain SQS1, stronger effect = lower value 0.109 | locus YNL233W, strain BNI4, stronger effect = lower value 0.0563 | locus YNL248C, strain rpa49, stronger effect = lower value 0.0733 | locus YNL250W, strain rad50, stronger effect = lower value 0.0869 | locus YNL271C, strain bni1, stronger effect = lower value 0.0905 | locus YNL298W, strain CLA4, stronger effect = lower value 0.0742 | locus YNL307C, strain MCK1, stronger effect = lower value 0.0679 | locus YNL322C, strain KRE1 (second series), stronger effect = lower value 0.0616 | locus YNR049C, strain mso1, stronger effect = lower value 0.0594 | locus YNR052C, strain pop2, stronger effect = lower value 0.0613 | locus YOL006C, strain TOP1, stronger effect = lower value 0.115 | locus YOL147C, strain pex11, stronger effect = lower value 0.0589 | locus YOR001W, strain rrp6, stronger effect = lower value 0.075 | locus YOR061W, strain CKA2, stronger effect = lower value 0.0463 | locus YOR069W, strain VPS5, stronger effect = lower value 0.0473 | locus YOR070C, strain gyp1, stronger effect = lower value 0.0595 | locus YOR080W, strain dia2, stronger effect = lower value 0.0658 | locus YOR083W, strain WHI5 (second series), stronger effect = lower value 0.0984 | locus YOR083W, strain WHI5, stronger effect = lower value 0.0702 | locus YOR106W, strain vam3, stronger effect = lower value 0.0682 | locus YOR136W, strain idh2, stronger effect = lower value 0.0727 | locus YOR144C, strain elg1, stronger effect = lower value 0.0577 | locus YOR184W, strain ser1, stronger effect = lower value 0.0702 | locus YOR231W, strain MKK1, stronger effect = lower value 0.117 | locus YOR265W, strain rbl2, stronger effect = lower value 0.0588 | locus YOR270C, strain vph1, stronger effect = lower value 0.092 | locus YOR290C, strain snf2, stronger effect = lower value 0.0637 | locus YOR316C, strain cot1, stronger effect = lower value 0.0603 | locus YPL051W, strain arl3, stronger effect = lower value 0.0647 | locus YPL055C, strain LGE1, stronger effect = lower value 0.0751 | locus YPL078C, strain atp4, stronger effect = lower value 0.0637 | locus YPL106C, strain sse1, stronger effect = lower value 0.0995 | locus YPL240C, strain hsp82, stronger effect = lower value 0.0582 | locus YPL256C, strain CLN2, stronger effect = lower value 0.127 | locus YPR119W, strain clb2, stronger effect = lower value 0.0642 | locus YPR141C, strain kar3, stronger effect = lower value 0.096 | locus YPR163C, strain tif3, stronger effect = lower value 0.0728 | locus YPR167C, strain met16, stronger effect = lower value 0.0634 | strain wtn01, stronger effect = lower value 0.0677
inactive: locus YOL012C, strain htz1 0.23
